Tau FP inhib: qHTS for Inhibitors of Tau Fibril Formation, Fluorescence Polarization; K18 P301L tau heparin fibrillization, Alexa594 FP, 6 h; Microtubule-associated protein tau (Homo sapiens), P10636; Potency, µM (highest dose often 57.7 µM), usual class: inhibitors; hit rate 0.39% among 280,000; note: nearly all actives have a fitted effect of over 55% in size
Target sequence (P10636 561-689 P618L limits assumed): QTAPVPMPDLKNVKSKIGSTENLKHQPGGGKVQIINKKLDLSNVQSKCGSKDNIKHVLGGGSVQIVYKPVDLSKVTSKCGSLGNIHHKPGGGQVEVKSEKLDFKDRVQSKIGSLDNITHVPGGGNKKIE
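Heparin (20 uM) drove fibril formation of recombinant tau K18 P301L, 15 uM unlabeled with 0.24 uM Alexa 594 label, for 6 hr at 37 C in 100 mM sodium acetate pH 7. Fluorescence polarization (555/632 nm) read 1 hr after 30 uM ThT.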
GoLoco inh red: qHTS Assay for Inhibitors of RGS12 GoLoco Motif Activity (Red Fluorophore); hit rate 0.44% among 230,000; Potency, µM (top dose mostly 61.6 µM), usual class: inhibitors; Gai1:RGS12 GoLoco peptide FP, rhodamine, 10 min; active = well fitted inhibition curve with a large enough effect, not every such curve was filed as active; inactive = no such curve, though single readings can be large or run the other way; note: nearly all actives have a fitted effect of over 30% in size
TRb SRC2 PPI: qHTS for Inhibitors of the Interaction of Thyroid Hormone Receptor and Steroid Receptor Coregulator 2; Thyroid hormone receptor beta (Homo sapiens), P10828; TRbeta-SRC2 peptide binding, fluorescence polarization; receptor liganded with 1 µM T3; Potency, µM (series often up to 106 µM), hits mostly inhibitors; hit rate 0.065% among 280,000; note: nearly all actives have a fitted effect of over 50% in size
Target sequence (P10828 whole entry, looked up): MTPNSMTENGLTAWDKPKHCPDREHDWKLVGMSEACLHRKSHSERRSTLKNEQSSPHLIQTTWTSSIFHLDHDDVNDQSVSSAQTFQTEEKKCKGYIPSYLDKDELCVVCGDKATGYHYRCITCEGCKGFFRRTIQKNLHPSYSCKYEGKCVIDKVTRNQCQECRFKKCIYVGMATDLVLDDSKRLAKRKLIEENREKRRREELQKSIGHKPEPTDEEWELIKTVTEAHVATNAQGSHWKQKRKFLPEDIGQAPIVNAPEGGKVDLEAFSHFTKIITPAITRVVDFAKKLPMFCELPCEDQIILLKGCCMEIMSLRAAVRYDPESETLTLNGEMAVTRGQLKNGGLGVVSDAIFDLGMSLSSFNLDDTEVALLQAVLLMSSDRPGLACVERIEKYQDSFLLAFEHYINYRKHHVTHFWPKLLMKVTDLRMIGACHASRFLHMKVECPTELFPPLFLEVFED
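A fluorescence polarization screen tested compounds at multiple concentrations against complex formation between 0.6 uM TRb ligand-binding domain and 20 nM Texas Red SRC2 peptide, with 1 uM T3 present; readout after 5 hr.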
Tau fluor counter: Counterscreen qHTS for Inhibitors of Tau Fibril Formation, Fluorescence Polarization | Potency, µM (doses to about 57.7 µM) | tau K18 P301L Alexa594 fluorescence, heparin fibrillization | hit rate 0.93% among 280,000; note: nearly all actives have a fitted effect of over 55% in size
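Human tau K18 P301L (15 uM unlabeled, 0.24 uM Alexa 594-labeled) in 100 mM sodium acetate pH 7 with 20 uM heparin, 6 hr at 37 C. ThT 30 uM added, 1 hr ambient; Alexa 594 FP and total fluorescence read at 555/632 nm.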
TR SRC2 fluor cs: Total Fluorescence Counterscreen for Inhibitors of the Interaction of Thyroid Hormone Receptor and Steroid Receptor Coregulator 2 | TRb/SRC2 Texas Red total fluorescence interference | Potency, µM (series often up to 106 µM) | hit rate 0.29% among 280,000; active = well fitted curve in either direction with a large enough effect; inconclusive = small, poorly fitted or top-dose-only effect
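Human TRb ligand-binding domain at 0.6 uM with 20 nM Texas Red SRC2 peptide in Tris buffer containing 1 uM T3 and 5% DMSO, incubated with compound 5 h at ambient temperature. Total fluorescence (555/632 nm) calculated as parallel + 2 × perpendicular.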
Tau ThT inhib: qHTS for Inhibitors of Tau Fibril Formation, Thioflavin T Binding; hit rate 2.1% among 270,000; recombinant tau K18 P301L (four-repeat tau fragment), heparin-induced fibrillization, ThT fluorescence; AID 1460, 2008; Potency, µM (top dose mostly 57.4 µM), usual class: inhibitors; note: nearly all actives have a fitted effect of over 55% in size
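In this qHTS, human K18 P301L tau is incubated with compound and heparin for 6 hr at 37 C, and Thioflavin T fluorescence then reports fibril load.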
Hits are given with their value; [ ] = another dose, or the depositor's remark. An excerpt weighted towards active compounds, which were near 3.2% of everything screened. Unless noted, calls come from the whole dose curve; as a rule, active = well fitted curve in the direction sought with a large enough effect; inconclusive = small, poorly fitted or top-dose-only effect, or another doubt; inactive = no such curve, though single readings can be large; an effect the other way counts as inactive or inconclusive.

What do the screens show for `OC(CNCCC1C=Nc2ccccc21)Cn1c2ccc(Cl)cc2c2cc(Cl)ccc21` (configuration not stated)?
Tau FP inhib: inconclusive; GoLoco inh red: inactive; TRb SRC2 PPI: inactive; Tau fluor counter: 3.16µM[quencher]; TR SRC2 fluor cs: inactive; Tau ThT inhib: inconclusive

What do the screens show for `O=C(/C=C/c1ccccc1)c1cccs1`?
Tau FP inhib: inactive; GoLoco inh red: inactive; TRb SRC2 PPI: inactive; Tau fluor counter: inactive; TR SRC2 fluor cs: inactive; Tau ThT inhib: inconclusive

How did CNc1cccccc1=S do in these assays?
Tau FP inhib: inconclusive; GoLoco inh red: inactive; TRb SRC2 PPI: inactive; Tau fluor counter: inactive; TR SRC2 fluor cs: inactive; Tau ThT inhib: 12.6µM

Results for CCOC(=O)C1(C)/C(=N/Nc2ccccc2OC)C(=O)C(=O)N1c1ccccc1 (configuration not stated) ?
Tau FP inhib: inactive; GoLoco inh red: inactive; TRb SRC2 PPI: inactive; Tau fluor counter: inactive; TR SRC2 fluor cs: inactive; Tau ThT inhib: 15.8µM

What do the screens show for `CCOC(=O)CSc1c(-c2cccs2)[nH]c2ccccc12`?
Tau FP inhib: inconclusive; GoLoco inh red: inactive; TRb SRC2 PPI: inactive; Tau fluor counter: 8.91µM[quencher]; TR SRC2 fluor cs: inactive; Tau ThT inhib: inconclusive

Results for CC(=O)NNc1nc(-c2ccccc2)cs1 ?
Tau FP inhib: inconclusive; GoLoco inh red: inactive; TRb SRC2 PPI: inactive; Tau fluor counter: inconclusive; TR SRC2 fluor cs: inactive; Tau ThT inhib: 17.8µM

How did COc1ccc(Cl)cc1NC(=O)c1c(NCc2ccc(C)o2)sc2c1CCCCC2 do in these assays?
Tau FP inhib: inactive; TRb SRC2 PPI: inactive; Tau fluor counter: inactive; TR SRC2 fluor cs: inactive; Tau ThT inhib: inconclusive

What do the screens show for `CCn1c(O)c(/C=N/N=C2CCCCC2)c2cc(C3=NNC(=O)CC3)ccc21`?
Tau FP inhib: inactive; GoLoco inh red: inactive; TRb SRC2 PPI: inactive; Tau fluor counter: inactive; TR SRC2 fluor cs: inactive; Tau ThT inhib: 10µM

What do the screens show for `CCOC(=O)Cn1c2[n+](c3ccccc31)CC(O)CS2` (configuration not stated)?
Tau FP inhib: inactive; GoLoco inh red: 16µM; TRb SRC2 PPI: inactive; Tau fluor counter: inactive; TR SRC2 fluor cs: inactive; Tau ThT inhib: inactive

What do the screens show for `CCOc1ccc(/C=C2\SC(=S)N(NS(=O)(=O)c3ccc(C)cc3)C2=O)cc1OC`?
Tau FP inhib: inactive; GoLoco inh red: inactive; TRb SRC2 PPI: inactive; Tau fluor counter: inactive; TR SRC2 fluor cs: inactive; Tau ThT inhib: inconclusive

How did Cc1cc(Cl)ccc1-n1c(CCC(=O)O)ccc1-c1cccs1 do in these assays?
Tau FP inhib: inactive; TRb SRC2 PPI: inactive; Tau fluor counter: inactive; TR SRC2 fluor cs: inactive; Tau ThT inhib: inconclusive

What do the screens show for `CCc1ccc(-n2cccc2/C=C2/C(=N)N3C(=NC2=O)SN=C3S(C)(=O)=O)cc1`?
Tau FP inhib: inactive; GoLoco inh red: inactive; TRb SRC2 PPI: inactive; Tau fluor counter: inactive; TR SRC2 fluor cs: inactive; Tau ThT inhib: inconclusive

What do the screens show for `CCCCOc1cccc(C(=O)N(Cc2ccc(Br)o2)C2CCS(=O)(=O)C2)c1` (configuration not stated)?
Tau FP inhib: inactive; TRb SRC2 PPI: inactive; Tau fluor counter: inactive; TR SRC2 fluor cs: inactive; Tau ThT inhib: inactive

What do the screens show for `Cc1ccccc1OCCNc1cc(N2CCNCC2)ccc1[N+](=O)[O-]`?
Tau FP inhib: inconclusive; GoLoco inh red: inactive; TRb SRC2 PPI: inactive; Tau fluor counter: inconclusive; TR SRC2 fluor cs: inactive; Tau ThT inhib: 16µM

How did Cc1ccc(C(=O)NC2=NC(c3ccc(C)cc3)CC(=O)N2)cc1 (configuration not stated) do in these assays?
Tau FP inhib: inactive; TRb SRC2 PPI: inactive; Tau fluor counter: inactive; TR SRC2 fluor cs: 251µM[quencher]; Tau ThT inhib: inactive

What do the screens show for `Nc1ccc(N)c(Cl)c1`?
GoLoco inh red: inactive; TRb SRC2 PPI: inconclusive; TR SRC2 fluor cs: inactive

What do the screens show for `CCN1/C(=C2\OC(=S)N(C)C2=O)C=Cc2ccccc21`?
Tau FP inhib: inactive; GoLoco inh red: inactive; TRb SRC2 PPI: inconclusive; Tau fluor counter: inactive; TR SRC2 fluor cs: inactive; Tau ThT inhib: inconclusive

What do the screens show for `Cc1ccc(N2CCN(c3nc4c(S(=O)(=O)c5ccc(C)c(C)c5)nnn4c4ccccc34)CC2)c(C)c1`?
Tau FP inhib: inactive; TRb SRC2 PPI: inactive; Tau fluor counter: inactive; TR SRC2 fluor cs: inactive; Tau ThT inhib: inactive

How did CCOC(=O)C1=C(C)N=C2c3ccccc3C(=O)C2C1c1ccc(Cl)cc1 (configuration not stated) do in these assays?
Tau FP inhib: inactive; GoLoco inh red: inactive; TRb SRC2 PPI: inactive; Tau fluor counter: 7.9µM[quencher]; TR SRC2 fluor cs: inactive; Tau ThT inhib: inconclusive

What do the screens show for `O=C1CN(CC(=O)N2CCOCC2)c2ccccc2O1`?
Tau FP inhib: inactive; GoLoco inh red: inactive; TRb SRC2 PPI: inactive; Tau fluor counter: inactive; TR SRC2 fluor cs: inconclusive; Tau ThT inhib: inconclusive

How did C[C@@H]1CC[C@H]2[C@H](C)C3[C@H](C[C@H]4[C@@H]5CC=C6C[C@@H](O)CC[C@@]6(C)[C@@H]5C[C@@H](O)[C@]34C)N2C1 (some centres not stated) do in these assays?
GoLoco inh red: inactive[14.2 µM]

What do the screens show for `Cc1ccc(C2NC(=O)c3c(sc4c3CCN(C)C4)N2)s1` (configuration not stated)?
Tau FP inhib: inconclusive; GoLoco inh red: inactive; TRb SRC2 PPI: inactive; Tau fluor counter: inactive; TR SRC2 fluor cs: inactive; Tau ThT inhib: 14.1µM

How did CCCCOC(=O)c1ccc(NC(=O)Cc2coc3ccc(C(C)C)cc23)cc1 do in these assays?
Tau FP inhib: inconclusive; TRb SRC2 PPI: inactive; Tau fluor counter: inconclusive; TR SRC2 fluor cs: inactive; Tau ThT inhib: inconclusive

What do the screens show for `O=C(c1ccco1)[C@@H]1[C@@H]2C(=O)N(c3ccc(F)cc3)C(=O)[C@@H]2C2c3ccccc3C=CN21` (some centres not stated)?
Tau FP inhib: inconclusive; GoLoco inh red: inactive; TRb SRC2 PPI: inactive; Tau fluor counter: inconclusive; TR SRC2 fluor cs: inactive; Tau ThT inhib: 25µM

Results for CN(C)c1ccc(C(=O)/C=C/c2ccco2)cc1 ?
Tau FP inhib: inactive; GoLoco inh red: inactive; TRb SRC2 PPI: inactive; Tau fluor counter: inactive; TR SRC2 fluor cs: inactive; Tau ThT inhib: 10µM

How did O=C(O)c1c(-c2nccc3ccccc23)[nH]c(-c2ccccc2)c1S(=O)(=O)O do in these assays?
GoLoco inh red: inactive[14.2 µM]
